{
  "source": "PubChem BioAssay (NCATS)",
  "note": "Records with an inconclusive call do not appear. Active and inactive are the calls of the source. The call rests on the fitted dose curve; in most records, active means well fitted cell-killing curve with a large enough effect; inconclusive means small, poorly fitted or top-dose-only effect, or effect the other way; inactive means no such curve, though single readings can be large or run the other way. Potency means the concentration at half of the fitted maximal effect.",
  "data": [
    {"assay": "Quantitative High-Throughput drug screen in 47 multiple myeloma cell lines against the NCATS MIPE library collection: ARP1_JJKsccF8 cell viability assay (AID 1918928; further: nearly all actives have a fitted effect of over 40% in size)", "conditions": "ARP1 myeloma cells viability, CellTiter-Glo ATP, 48 h; series mostly up to 45.8 µM", "text": "PI: Beverly A. Mock Ph.D.\nLaboratory of Cancer Biology and Genetics,\nCenter for Cancer Research, National Cancer Institute,\nNational Institute of Health, Bethesda, Maryland\nDrug resistance and disease progression are common in multiple myeloma (MM) patients, underscoring the need for new therapeutic combinations. […] We hypothesized that effective combinations would reduce MYC expression and enhance p16 activity. […] These preclinical data identify potentially useful drug combinations for evaluation in drug-resistant MM and reveal potential mechanisms of combined drug sensitivity.\nDescribed herein is the primary MIPE qHTS used to cherrypick compounds. Validated compounds were then further tested for potential synergistic activiy.\n[1] Peat TJ, Gaikwad SM, Dubois W, Gyabaah-Kessie N, Zhang S, Gorjifard S, Phyo Z, Andres M, Hughitt VK, Simpson RM, Miller MA, Girvin AT, Taylor A, Williams D, D'Antonio N, Zhang Y, Rajagopalan A, Flietner E, Wilson K, Zhang X, Shinn P, Klumpp-Thomas C, McKnight C, Itkin Z, Chen L, Kazandijian D, Zhang J, Michalowski AM, Simmons JK, Keats J, Thomas CJ, Mock BA. Drug combinations identified by high-throughput screening promote cell cycle transition and upregulate Smad pathways in myeloma. Cancer Lett. 2023 Aug 1;568:216284. doi: 10.1016/j.canlet.2023.216284. Epub 2023 Jun 24. PMID: 37356470; PMCID: PMC10408729.\nSEQUENCE No. (e.g., 1, 2, 3, etc.); […] (e.g., Cells, Incubation, Reagent, etc.); VALUE and DESCRIPTION.\n1; Cells; 5 uL; white, solid bottom 1536-well Greiner assay plate.\n2; Compounds; 23 nL; Kalypsis pin tool (Wako USA) equipped with a 1536-well pin head to transfer to the assay plates.\n3; Incubation; 48 hours; 37C incubation.\n4; Reagent;5uL; CellTiter Glo (Promega).\n5; Detector; 425V; Luminescence; Viewlux PerkinElmer.\nNOTES (numbers refer to Sequence numbers above)\n1. The cell-based screening methods employed in this study were like those previously published. Briefly, the corresponding myeloma cell lines were screened in 1,536-well plates with 500 cells, 5-uL per well for inhibition of cell viability (assessed by measuring ATP levels with CellTiterGlo).\n2. NCATS MIPE 4.0 library of approved and investigational drugs were added using the Kalypsis pin tool. Wells treated with DMSO only for 100% viability and media only cells for 0% viability were used as controls.\n3. The assay plates were covered and incubated for 48 hours in a 37C, 5% CO2 incubator with controlled humidity.\n4. After 48 hours, CellTilter-GloTM luminescent substrate mix (Promega) reagent was added to the assay plate and plates we incubated for 5 min at room temperature.\n5. Signal was measured as median relative luminescence units on a ViewLux (PerkinElmer) multiplate reader.\n[1] Heske CM, Davis MI, Baumgart JT, Wilson K, Gormally MV, Chen L, Zhang X, Ceribelli M, Duveau DY, Guha R, Ferrer M, Arnaldez FI, Ji J, Tran HL, Zhang Y, Mendoza A, Helman LJ, Thomas CJ. Matrix Screen Identifies Synergistic Combination of PARP Inhibitors and Nicotinamide Phosphoribosyltransferase (NAMPT) Inhibitors in Ewing Sarcoma. Clin Cancer Res. 2017 Dec 1;23(23):7301-7311. doi: 10.1158/1078-0432.CCR-17-1121. Epub 2017 Sep 12. PMID: 28899971; PMCID: PMC6636827.", "values": [
      {"smiles": "C[C@@H]1CN(CC(=O)Nc2ccc3c(c2)Cc2cccc(-c4cc(=O)cc(N5CCOCC5)o4)c2S3)C[C@H](C)O1", "Potency": "9.35 µM (active)"},
      {"smiles": "COc1cc(C(=O)NS(=O)(=O)c2ccccc2C)ccc1Cc1cn(C)c2ccc(NC(=O)OC3CCCC3)cc12", "Potency": "18.7 µM (active)"},
      {"smiles": "Cc1cc(Nc2ncnc3ccc(-c4ccc(CNCCS(C)(=O)=O)o4)cc23)ccc1Oc1ccn2ncnc2c1", "Potency": "11.8 µM (active)"},
      {"smiles": "Nc1ccn([C@@H]2O[C@H](CO)[C@H](O)C2(F)F)c(=O)n1", "Potency": "0.105 µM (active)"},
      {"smiles": "CN(C)CC=CC(=O)Nc1cc2c(Nc3ccc(F)c(Cl)c3)ncnc2cc1O[C@H]1CCOC1", "Potency": "18.7 µM (active)"},
      {"smiles": "c1cc(-c2cnn3cc(-c4ccc(OCCN5CCCCC5)cc4)cnc23)ccn1", "Potency": "16.6 µM (active)"},
      {"smiles": "COc1ccc(C=Cc2cc(OC)c(OC)c(OC)c2)cc1O", "Potency": "inactive"},
      {"smiles": "Cc1[nH]nc2ccc(-c3cncc(OC[C@@H](N)Cc4ccccc4)c3)cc12", "Potency": "4.69 µM (active)"},
      {"smiles": "COC(=O)C[C@](O)(CCCC(C)(C)O)C(=O)O[C@@H]1C(OC)=C[C@]23CCCN2CCc2cc4c(cc2[C@H]13)OCO4", "Potency": "inactive"},
      {"smiles": "OCc1ccc(-c2ccc(-c3ccc(CO)s3)o2)s1", "Potency": "18.7 µM (active)"},
      {"smiles": "O=C(Cc1ccc(-c2ccc(OCCN3CCOCC3)cc2)cn1)NCc1ccccc1", "Potency": "0.0166 µM (active)"},
      {"smiles": "Cc1nc(Nc2n[nH]c3c2CN(C(=O)N[C@H](CN(C)C)c2ccccc2)C3(C)C)c2sccc2n1", "Potency": "0.469 µM (active)"},
      {"smiles": "Cn1cc(-c2[nH]c3cc(NC(=O)[C@H](N)C4CCCCC4)cc4c3c2C=NNC4=O)cn1", "Potency": "7.43 µM (active)"},
      {"smiles": "O=C(NC1CCNCC1)c1[nH]ncc1NC(=O)c1c(Cl)cccc1Cl", "Potency": "0.372 µM (active)"},
      {"smiles": "O=C(c1ccc(Nc2nccc(-c3cc4ccccc4s3)n2)cc1)N1CCC(N2CCCC2)CC1", "Potency": "13.2 µM (active)"},
      {"smiles": "O=C1CCC[C@@H]2[C@H]3CCC[N+]4([O-])CCC[C@@H](CN12)[C@@H]34", "note": "(stereo not given in full)", "Potency": "inactive"},
      {"smiles": "Cc1cc(C(=O)N2CCN(c3cccc(Cl)c3)CC2)n(-c2ccccc2)n1", "Potency": "0.59 µM (active)"},
      {"smiles": "CC1(O)CC(c2nc(-c3ccc4ccc(-c5ccccc5)nc4c3)c3c(N)nccn23)C1", "note": "(stereo not given)", "Potency": "5.9 µM (active)"},
      {"smiles": "O=C(Nc1cn[nH]c1-c1nc2ccc(CN3CCOCC3)cc2[nH]1)NC1CC1", "Potency": "4.18 µM (active)"},
      {"smiles": "Cc1ccc(-c2ncn(-c3ccc(Nc4nccc(-c5cccc(N6CCOCC6)c5)n4)cc3)n2)cn1", "Potency": "0.166 µM (active)"},
      {"smiles": "COc1cc(OC2CCN(C)CC2)ccc1Nc1ncc2c(n1)n(C1CCCC1)c(=O)n2C", "Potency": "16.6 µM (active)"},
      {"smiles": "Nc1cc(C(F)(F)F)c(-c2cc(N3CCOCC3)nc(N3CCOCC3)n2)cn1", "Potency": "0.209 µM (active)"},
      {"smiles": "COc1cc(C)c(Sc2cnc(NC(=O)c3ccc(CNC(C)C(C)C)cc3)s2)cc1C(=O)N1CCN(C(C)=O)CC1", "note": "(stereo not given)", "Potency": "16.6 µM (active)"},
      {"smiles": "Cc1cnc(Nc2ccc(F)cc2Cl)nc1-c1c[nH]c(C(=O)N[C@H](CO)c2cccc(Cl)c2)c1", "Potency": "23.5 µM (active)"},
      {"smiles": "COCCOc1ccc2c(c1)ncn2-c1ccc2cccc(N3CCC(N)CC3)c2n1", "Potency": "0.418 µM (active)"},
      {"smiles": "O=C(NCCS(=O)(=O)c1ccc(C(F)(F)F)cn1)c1ccc(Cl)cc1", "Potency": "inactive"},
      {"smiles": "Nc1ncnc2c1c(-c1cnc3[nH]ccc3c1)nn2C1CCCC1", "Potency": "0.743 µM (active)"},
      {"smiles": "O=C(O)CO.[NH2-].[NH2-].[Pt+2]", "Potency": "inactive"},
      {"smiles": "C=CC(=O)Nc1cc2c(Nc3ccc(F)c(Cl)c3)ncnc2cc1OCCCN1CCOCC1", "Potency": "5.9 µM (active)"},
      {"smiles": "C1=CCOCc2cc(ccc2OCCN2CCCC2)Nc2nccc(n2)-c2cccc(c2)OCC1", "Potency": "1.66 µM (active)"},
      {"smiles": "CCCCc1nc2cc(C=CC(=O)NO)ccc2n1CCN(CC)CC", "Potency": "0.148 µM (active)"},
      {"smiles": "Cn1cc(-c2ccncc2)c(-c2ccc(OCc3ccc4ccccc4n3)cc2)n1", "Potency": "4.69 µM (active)"},
      {"smiles": "NCC(=O)Nc1ccc(-n2nc(C(F)(F)F)cc2-c2ccc3c(ccc4ccccc43)c2)cc1", "Potency": "23.5 µM (active)"},
      {"smiles": "Cc1ccc(NC(=O)C2(c3ccc4c(c3)OC(F)(F)O4)CC2)nc1-c1cccc(C(=O)O)c1", "Potency": "0.0264 µM (active)"},
      {"smiles": "Cc1cc(Nc2cc(N3CCN(C)CC3)nc(C=Cc3ccccc3)n2)n[nH]1", "Potency": "4.29 µM (active)"},
      {"smiles": "O=c1[nH]nc(Sc2ncc([N+](=O)[O-])s2)n1-c1ccc2c(c1)OCCO2", "Potency": "2.96 µM (active)"},
      {"smiles": "C[C@@H](Oc1cc(-c2cnn(C3CCNCC3)c2)cnc1N)c1c(Cl)ccc(F)c1Cl", "Potency": "8.33 µM (active)"},
      {"smiles": "CNc1nccc(-c2cccnc2Oc2cc(C(=O)Nc3cccc(C(F)(F)F)c3)ccc2C)n1", "Potency": "23.5 µM (active)"},
      {"smiles": "COc1ccc(C(=O)CC2(O)C(=O)Nc3c(Cl)ccc(Cl)c32)cc1", "note": "(stereo not given)", "Potency": "3.72 µM (active)"},
      {"smiles": "Cc1cc(CN2CCN(c3c(Br)cnc4nc(-c5ccc(N6CCN(C)CC6)cc5)[nH]c34)CC2)no1", "Potency": "14.8 µM (active)"}
    ]}
  ]
}
